# Screening results (PubChem)
# GDH-TPI counter-1 – inhibits GDH-TPI coupling enzymes, artifact for Mtb FBA screen; GDH-TPI coupled enzyme counterscreen, NADH absorbance; inhibition, % at 4.8 µM; 360,000 tested, 1.2% active; in the data active = inhibition above about 30%;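 note: 0% = DMSO wells and 100% = wells lacking the enzyme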
# CCHFV vOTU inh – CCHFV vOTU protease inhibition. 370,000 tested, 0.55% active. Pep-AMC fluorescence. inhibition, % at 11.5 µM; in the data active = inhibition above about 30%; note: 0% = vehicle wells with enzyme and 100% = no enzyme wells
# FBA Mtb inh – inhibits M. tuberculosis FBA enzyme | AID 588726 | P9WQA3 | 360,000 tested, 2.3% active | inhibition, % at 1 µM | purified M. tuberculosis FBA, fluorescence read-out;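 note: 0% = vehicle and 100% = reference inhibitor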
# RecA intein inh – blocks M. tuberculosis RecA intein splicing. cell-free RecA intein splicing, fluorescence. P9WHJ3. inhibition, % (test concentration not listed). 290,000 tested, 0.75% active; in the data active = inhibition above about 30%;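 note: 0% = vehicle wells and 100% = reference inhibitor control wells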
# Target sequence (P9WHJ3 whole entry, looked up): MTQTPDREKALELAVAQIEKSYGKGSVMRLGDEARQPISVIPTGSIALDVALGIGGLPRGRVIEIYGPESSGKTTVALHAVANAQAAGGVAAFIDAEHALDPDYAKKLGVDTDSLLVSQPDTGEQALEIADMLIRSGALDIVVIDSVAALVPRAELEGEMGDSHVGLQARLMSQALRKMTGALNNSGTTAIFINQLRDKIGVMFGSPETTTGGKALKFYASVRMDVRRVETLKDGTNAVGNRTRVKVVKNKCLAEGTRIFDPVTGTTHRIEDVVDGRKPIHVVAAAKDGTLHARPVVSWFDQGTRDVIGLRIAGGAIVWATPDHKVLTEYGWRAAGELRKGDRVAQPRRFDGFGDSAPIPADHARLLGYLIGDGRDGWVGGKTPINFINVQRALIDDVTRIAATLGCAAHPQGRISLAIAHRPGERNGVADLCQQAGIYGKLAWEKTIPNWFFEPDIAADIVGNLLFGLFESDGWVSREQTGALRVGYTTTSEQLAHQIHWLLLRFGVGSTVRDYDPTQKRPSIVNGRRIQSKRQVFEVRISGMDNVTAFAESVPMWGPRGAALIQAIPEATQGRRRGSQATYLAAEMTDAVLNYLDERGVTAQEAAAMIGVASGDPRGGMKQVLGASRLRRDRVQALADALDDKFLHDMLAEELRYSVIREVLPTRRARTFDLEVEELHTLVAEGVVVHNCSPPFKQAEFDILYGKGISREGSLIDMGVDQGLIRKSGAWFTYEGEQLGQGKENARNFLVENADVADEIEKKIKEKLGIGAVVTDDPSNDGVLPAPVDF
# Mtb FBA confirm – confirmation of M. tuberculosis fructose-bisphosphate aldolase inhibitors; shares compounds with FBA Mtb inh; purified M. tuberculosis FBA, fluorescence read-out; inhibition, % at 1 µM; 5,600 tested, 78% active;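 note: 0% = vehicle wells and 100% = reference inhibitor wells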
# GDH-TPI counter-2 – inhibits GDH-TPI coupling enzymes, flagging Mtb FBA hits. shares compounds with FBA Mtb inh. GDH-TPI coupled enzyme counterscreen, fluorescence. inhibition, % at 1 µM. 5,600 tested, 81% active. AID 652141; in the data active = inhibition above about 10%
# * hit, by the source's call; nt = no result shown; + = active, no number. An excerpt weighted towards active compounds, which were near 4.2% of everything screened. Cut-off read from the data, not from the text of the source, unless noted: active = inhibition above about 27%; inactive = the rest.
SMILES,GDH-TPI counter-1,CCHFV vOTU inh,FBA Mtb inh,RecA intein inh,Mtb FBA confirm,GDH-TPI counter-2
CC(C)CN1Cc2cc(-c3ccccc3)ccc2-n2nncc2C1,nt,8,31*,nt,+,+
CCCn1cnc2c(oc3ccccc32)c1=O,0,-17,2,-1,nt,nt
CCCc1cc(=O)oc2cc(C)cc(OCC(=O)NCCCN3CCOCC3)c12,7,-6,73*,-2,25,30*
CC1(C(=O)Nc2ccc(Cl)cc2)Cc2c(-c3ccc4c(c3)OCO4)ccnc2O1 (centres undefined),-1,3,11,nt,nt,nt
C=C(C)C(O)Cc1c(OC)ccc(C(=O)/C=C/c2ccc(O)cc2)c1O (centres undefined),17,-2,-4,nt,nt,nt
COc1ccc2c(c1)c(C)cc[n+]2Cc1ccccc1,6,-27,41*,1,59*,57*
CC1(C)Cc2c(cnn2-c2ccc(F)cc2)C(NC(=O)C2=CC(=O)CC(C)(C)O2)C1 (centres undefined),9,-6,0,nt,nt,nt
COc1ccc(S(=O)(=O)Nc2nc3c(s2)CCCC3)cc1,2,9,56*,0,86*,68*
Cc1ccc(NC(=O)COC(=O)c2ccc(-n3nc(C)cc3C)cc2)c(F)c1,-2,-5,0,nt,nt,nt
N#C/C(=C\c1cccs1)C(=O)c1ccccc1Cl,nt,-6,nt,-2,nt,nt
Cc1cc(N2CCCCC2)nc2ccc(NC(=O)CCC(=O)NCCC(C)C)cc12,2,-57,54*,-1,-5,-4
Cc1ccc(-c2cn3nc(C)c(C)nc3n2)cc1,-3,-186,34*,-254,3,3
CC(C)c1ccc(S(=O)(=O)N2CCN(C(=O)CN3C(=O)c4ccccc4C3=O)CC2)cc1,1,1,0,nt,nt,nt
Cc1ccc(NC(=S)Nc2cccc3ccccc23)cc1F,8,0,47*,5,+,168*
Cc1ccccc1C(=O)NCCCNC(=O)c1ccccn1,3,6,2,0,nt,nt
CSc1nc2nccc(-c3ccc(Oc4ccccc4)cc3)n2n1,20,-2,4,nt,nt,nt
COc1ccc(S(=O)(=O)N(C)C[C@H]2Oc3ncc(-c4ccncc4)cc3C(=O)N([C@@H](C)CO)C[C@@H]2C)cc1,-10,7,-2,nt,nt,nt
OCCNc1nc2ccccc2nc1NCCO,16,-42,35*,0,+,173*
Fc1cccc2sc(Nc3nc4cc5c(cc4s3)OCO5)nc12,19,-10,35*,0,128*,93*
COc1ccc(NC(=O)N2CCCC2C(=O)Nc2ccc(C)cc2C)cc1 (centres undefined),-5,-3,0,-12,nt,nt
COc1ccc(-c2nc(C#N)c(NCCc3ccccc3)o2)cc1,13,-19,80*,-1,37*,26*
CCc1cc(=O)oc2c(C)c(OCC(=O)N3C[C@H]4C[C@@H](C3)c3cccc(=O)n3C4)ccc12,14,0,6,0,nt,nt
Cc1cc(=O)oc2c(C)c(OC(C)C(=O)N3CC[C@@]4(O)CCCC[C@H]4C3)ccc12 (some centres undefined),18,-8,24,3,nt,nt
CC(=O)Nc1cc(-c2cccc(C)c2)cn2c(-c3ccc(S(C)(=O)=O)cc3)cnc12,14,-14,35*,nt,1,-3
CCOCCCNC(=O)c1cc2c(=O)n(CC)c3ccccc3c2s1,12,-48,59*,-1,+,+
SMILES,GDH-TPI counter-1,CCHFV vOTU inh,FBA Mtb inh,RecA intein inh,Mtb FBA confirm,GDH-TPI counter-2
Cc1ccc(/C=C/C(=O)N2CCN(c3ccc(F)cc3)CC2)o1,15,-4,58*,1,38*,36*
Cc1[nH]n2c(=O)cc(C(C)(C)C)nc2c1-c1ccccc1,15,25,50*,2,3,-1
Cc1cc(OCC(=O)NCC2CCC(C(=O)O)CC2)c2c(C)cc(=O)oc2c1 (centres undefined),10,-11,21,-5,nt,nt
Cc1cc(=O)oc2c3c(ccc12)OC/C3=N/N,15,-72,94*,-2,+,+
Cn1c(-c2ccc(C#N)cc2)c(C#Cc2ccccc2)c2ccccc21,4,-10,93*,nt,50*,34*
COCCNC(=O)c1c(NC(=O)c2ccco2)n(Cc2ccccc2)c2nc3ccccc3nc12,5,-58,75*,-154,65*,65*
COc1cc(NC(=O)CSc2nc3cc(C)ccc3cc2C)c(C(=O)O)cc1OC,7,6,27*,-1,45*,25*
Nc1c2c(nc3ccccc13)N(c1ccccc1)CC2,-3,-76,14,-4,nt,nt
Cc1ccc(S(=O)(=O)N2CCN(C(=O)CCC(=O)Nc3ccc(Br)c(C)c3)CC2)cc1,-5,14,1,nt,nt,nt
Cc1c(O[C@@H]2O[C@H](CO)[C@@H](O)[C@H](O)[C@H]2O)ccc2c1oc(=O)c1ccccc12,14,-109,88*,0,62*,52*
